Reference: PubChem BioAssay AID1159580 (chemical genetic matrix, 2015)
Where “and” joins values, the source holds several entries; their conditions need not be identical. Equal values may be shown once. Screen size: about 5,500 compounds; about 2,000 (36%) were called active. Not shown: some 18% with an inconclusive outcome. Cut-off read from the data, not from the text of the source: active = normalized growth mostly below about 0.91 (no sharp cut-off); inconclusive = no clear call, values can overlap the other calls; inactive = mostly above about 0.92. The list shows a part of the results.

Assay: chemical genetic growth profiling, strain panel (AID 1159580);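 note: tested at 20 µM; growth read once vehicle control cultures reached saturation at 30 °C; 1 = growth at the plate median or of vehicle wells; lower values mean less growth of the strain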
Conditions: S. cerevisiae deletion strains, growth OD

Measured: normalized growth

CCCCN(CC)c1c([N+](=O)[O-])cc(C(F)(F)F)cc1[N+](=O)[O-]
inactive: locus YAL013W, strain DEP1, hits give low values 1.01 | locus YAL021C, strain ccr4, hits give low values 0.998 | locus YAL026C, strain drs2, hits give low values 1.02 | locus YAL030W, strain snc1, hits give low values 1.02 | locus YBL061C, strain skt5, hits give low values 1 | locus YBR009C, strain hhf1, hits give low values 1 | locus YBR021W, strain FUR4, hits give low values 1.03 | locus YBR023C, strain chs3, hits give low values 1.01 | locus YBR171W, strain sec66, hits give low values 1.03 | locus YBR229C, strain ROT2, hits give low values 0.999 | locus YBR231C, strain swc5, hits give low values 1 | locus YBR279W, strain paf1, hits give low values 1.01 | locus YCL011C, strain gbp2, hits give low values 1 | locus YCL016C, strain dcc1, hits give low values 1.01 | locus YCL029C, strain bik1, hits give low values 1.02 | locus YCL061C, strain MRC1, hits give low values 1.01 | locus YCL069W, strain vba3, hits give low values 1.02 | locus YCR088W, strain abp1, hits give low values 1.01 | locus YDL005C, strain med2, hits give low values 1.02 | locus YDL035C, strain GPR1, hits give low values 1.02 | locus YDL040C, strain nat1, hits give low values 1.01 | locus YDL074C, strain BRE1, hits give low values 1.03 | locus YDL101C, strain DUN1, hits give low values 1.01 | locus YDL134C, strain PPH21, hits give low values 1.01 | locus YDL185W, strain tfp1, hits give low values 1.03 | locus YDL192W, strain arf1, hits give low values 1.02 | locus YDR001C, strain nth1, hits give low values 1.01 | locus YDR069C, strain doa4, hits give low values 1 | locus YDR101C, strain arx1, hits give low values 1.01 | locus YDR137W, strain rgp1, hits give low values 0.98 | locus YDR150W, strain NUM1, hits give low values 1.01 | locus YDR159W, strain sac3, hits give low values 1 | locus YDR162C, strain NBP2, hits give low values 1.02 | locus YDR195W, strain ref2 1.01 | locus YDR297W, strain sur2, hits give low values 1 | locus YDR318W, strain mcm21, hits give low values 1.01 | locus YDR334W, strain swr1, hits give low values 1.02 | locus YDR335W, strain msn5, hits give low values 1.02 | locus YDR388W, hits give low values 1.01 | locus YDR392W, strain spt3, hits give low values 1.01 | locus YDR502C, strain sam2, hits give low values 1.01 | locus YEL003W, strain gim4, hits give low values 1.02 | locus YEL037C, strain rad23, hits give low values 1.01 | locus YEL061C, strain CIN8 (second series), hits give low values 1.03 | locus YEL061C, strain CIN8, hits give low values 1.01 | locus YER015W, strain faa2, hits give low values 1.02 | locus YER016W, strain bim1, hits give low values 1.01 | locus YER110C, hits give low values 1.02 | locus YER111C, strain swi4, hits give low values 1.01 | locus YER155C, strain BEM2 (second series), hits give low values 1.03 | locus YER155C, strain BEM2, hits give low values 1.01 | locus YER167W, strain BCK2, hits give low values 1.01 | locus YFR010W, strain ubp6, hits give low values 1.02 | locus YGL078C, strain dbp3, hits give low values 1.01 | locus YGL086W, strain mad1, hits give low values 1.01 | locus YGL167C, strain pmr1, hits give low values 1.01 | locus YGL173C, strain kem1, hits give low values 1.01 | locus YGL227W, strain vid30, hits give low values 1.01 | locus YGL240W, strain doc1, hits give low values 1.02 | locus YGL248W, strain PDE1, hits give low values 1 | locus YGL253W, strain hxk2, hits give low values 1.02 | locus YGR078C, strain PAC10, hits give low values 1.01 | locus YGR135W, strain pre9, hits give low values 1.01 | locus YGR229C, strain SMI1, hits give low values 1.02 | locus YGR252W, strain gcn5, hits give low values 1.05 | locus YHR013C, strain ard1, hits give low values 1.06 | locus YHR027C, strain rpn1, hits give low values 1.03 | locus YHR030C, strain SLT2, hits give low values 1.01 and 1.08 | locus YHR079C, strain IRE1 (second series), hits give low values 1.01 | locus YHR079C, strain IRE1, hits give low values 1.03 | locus YHR094C, strain hxt1, hits give low values 1.01 | locus YHR129C, strain ARP1, hits give low values 1.01 | locus YHR142W, strain chs7, hits give low values 1.02 | locus YHR200W, strain rpn10, hits give low values 1.01 | locus YIL066C, strain RNR3, hits give low values 1.01 | locus YIL073C, strain SPO22, hits give low values 1.02 | locus YIL125W, strain kgd1, hits give low values 1.01 | locus YIR030C, strain dcg1, hits give low values 1.01 | locus YJL092W, strain hpr5, hits give low values 1.01 | locus YJL095W, strain BCK1 (second series), hits give low values 1.01 | locus YJL095W, strain BCK1, hits give low values 0.996 and 1.05 | locus YJL115W, strain asf1, hits give low values 1.01 | locus YJL129C, strain trk1, hits give low values 1.01 | locus YJL134W, strain LCB3, hits give low values 1.01 | locus YJL154C, strain vps35, hits give low values 1.02 | locus YJL164C, strain tpk1, hits give low values 1.01 | locus YJL166W, strain qcr8, hits give low values 1 | locus YJL168C, strain set2, hits give low values 1.01 | locus YJL187C, strain SWE1 (second series), hits give low values 1.01 | locus YJL187C, strain SWE1, hits give low values 1.01 | locus YJR043C, strain POL32, hits give low values 1.02 | locus YJR066W, strain TOR1, hits give low values 0.992
